Here are results for 40 molecules from PubChem BioAssay (NCI).

The panel holds about 83,000 compounds, 20% with a hit somewhere; the sample as a whole holds those more often.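 48-hour exposure, single concentration, 96-well plates; percent growth endpoint where 0 means no net growth. Active: below 10.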 Active and inactive are the calls of the source.

The test deals with SNB-75 CNS. As to the kind of experiment: NCI-60 one-dose screen, 48 h (100 = growth as untreated, 0 = no growth, -100 = all killed). The settings on record: 10 µM unless noted.
Turning to `Nc1ccc(S(=O)(=O)c2ccc(NO)cc2)cc1`, the growth was 87.8% (inactive).

In the case of `COc1cc(NC(C)CCCN)c2nccc(C)c2c1OC` (stereo not given), the growth was 103% (inactive).

For `CCCC(=O)NNc1[nH]c(-c2cc(OC)c(OC)c(OC)c2)cc1C(=O)OCC`, the growth was 114% (inactive).

As to `CC(C)OC(=O)c1ccc2n1CCCc1cnc(Nc3ccccc3)nc1-2`, the growth is 98.6% (inactive).

Take `COC(=O)c1ccc2[nH]c(O)c(C(=Nc3ccc(N(C)C(=O)CN4CCN(C)CC4)cc3)c3ccc(OC)cc3)c2c1`: the growth was 6.7% (active).

On to `CC(=O)c1cc(Nc2cc(C)nc(N)n2)cc(C(C)=O)c1`, for which the growth is 90.3% (inactive).

`CCOC(=O)C1=C(C(F)(F)F)NC(=S)NC1CN1C(=O)c2ccccc2C1=O` (stereo not given): the growth is 104% (inactive).

On to `CC(C)OC(=O)[C@H](C)N[P@@](=O)(OC[C@@]1(C)O[C@@H](n2cc(F)c(N)nc2=O)C[C@@H]1O[P@](=O)(N[C@@H](C)C(=O)OC(C)C)Oc1ccccc1)Oc1ccccc1`, for which the growth was 78.3% (inactive).

`COc1ccc(Cn2cc3c(c2-c2ccccc2)CCc2cnoc2-3)cc1OC`: the growth was -11.1% (active).

On to `CC1C(=O)CCCC1=O`, for which the growth was 90.9% (inactive).

Regarding `Brc1ccc(-c2nc3ccccc3s2)cc1`, the growth is 80.6% (inactive).

As for `O=C(Nc1cccc(Cn2c(=O)[nH]c3ccc(Oc4ncccn4)cc3c2=O)c1)c1ccc(Cl)cc1`, the growth was 50.9% (inactive).

Regarding `Cc1ccc(S(=O)(=O)Nc2cccc(Cn3c(=O)[nH]c4ccc(Oc5ncccn5)cc4c3=O)c2)cc1`, the growth was 78.9% (inactive).

As to `CC1(C)Oc2cc3oc(=O)ccc3cc2C[C@@H]1OCCOS(=O)(=O)c1ccc(C#N)cc1`, the growth was 93.4% (inactive).

As for `COC1NC(Cl)=C(C#N)C(C#N)(C#N)C1(C)C` (stereo not given), the growth was 105% (inactive).

In the case of `COc1ccccc1C(=O)Nc1cccc(-c2cc(=O)c3c(OC)c(OC)c(OC)cc3o2)c1`, the growth was 83.2% (inactive).

As for `C=C(NC(=O)[C@H](C(C)C)N(C)c1cccc2[nH]ccc12)C(=O)OC`, the growth was 105% (inactive).

In the case of `Cc1nc2c(nnn2-c2ccccc2)c2nc(-c3ccccc3)oc(=O)c12`, the growth is 99.1% (inactive).

On to `CCCCCCCCCC[N+](C)(C)C`, for which the growth is -22.8% (active).

As for `CCOC(=O)c1ccc2n1CCCc1cnc(NC(C)=O)nc1-2`, the growth is 85.5% (inactive).

For the molecule `O=S(=O)(O)c1ccc2c(c1)Sc1cc(S(=O)(=O)O)ccc1O2`, the growth was 93.2% (inactive).

`COc1cc(/C=C/C(=O)c2ccc(F)cc2)ccc1OCCCCOc1cc2c(cc1OC)C(=O)N1CCCC1C=N2` (stereo not given): the growth is -8.01% (active).

As for `COC(=O)C(C)[C@H]1CC[C@@H]2[C@]1(C)CC=C1[C@]23C=C[C@]2(C[C@@H](OC(C)=O)CC[C@]12C)C(C(=O)OC)C3C(=O)OC` (stereo not given in full), the growth was 98.5% (inactive).

Consider `COc1ccc2cnc(N)c(C#Cc3cc(C(=O)Nc4ccc(CN5CCN(C)CC5)c(C(F)(F)F)c4)cnc3C)c2c1`, for which the growth is -1.84% (active).

As to `COc1cccc2c1nc1cccc(OC)c1[n+]2[O-]`, the growth was 58.3% (inactive).

For the molecule `O=C1/C(=N\c2cc(=O)[nH]n2S(=O)(=O)c2ccccc2)Nc2ccccc21`, the growth is 81.2% (inactive).

Take `c1ccc(Nc2ccccn2)cc1`: the growth was 118% (inactive).

Take `COc1ccc(OC)c(Cn2cc3c(c2)-c2oncc2CC3)c1`: the growth was -1.67% (active).

On to `O=C1C(=O)c2ccccc2C(O)=C1CCCc1ccc(C2CCCC2)cc1`, for which the growth is 39.9% (inactive).

With `CCCOC(=O)c1c(C)n(C)c2scc[n+]12`, the growth is 80.1% (inactive).

With `COc1cc(-c2nc3c(c(C)nc4c3nnn4-c3ccccc3)c(=O)o2)cc(OC)c1OC`, the growth is 89.6% (inactive).

For the molecule `COC(=O)Nc1nc2ccc(C(=O)c3ccccc3N(C)C3COC3)cc2[nH]1`, the growth was 16.4% (inactive).

On to `COc1cc(Cn2ccc3c2-c2oncc2CC3)cc(OC)c1`, for which the growth is -16% (active).

As for `c1ccc(Nc2ncc3c(n2)-c2cccn2CC3)cc1`, the growth was 83.3% (inactive).

Turning to `N=c1c2c(=O)n3c(nc2nc2sc4ccc(Cl)cc4n12)-c1ccccc1Sc1ccccc1-3`, the growth is 18.6% (inactive).

Turning to `NC(=O)CC(NC(=O)COc1ccc(Cl)cc1Cl)C(=O)O` (stereo not given), the growth was 102% (inactive).

`C=C(C)[C@@H]1CC[C@]2(COC(=O)c3ccccc3C(=O)O)CC[C@]3(C)[C@H](CC[C@@H]4[C@@]5(C)CCCNC(C)(C)[C@@H]5CC[C@]43C)[C@@H]12`: the growth was 75% (inactive).

Regarding `C/C=C(/C)C(=O)OC1C=C(CO)C(=O)C(OC(=O)/C(C)=C\C)C1C(C)C` (stereo not given), the growth is -43.4% (active).

Take `CC(=O)OC1CC2C3CCC4C[C@@H](NC(=O)C=C(C)C)CC[C@]4(C)C3CC[C@]2(C)[C@H]1C(C)N(C)C` (stereo not given in full): the growth was 8.51% (active).

`CC(=O)/C(=C/c1ccc(-c2ccccc2)cc1)C(=O)c1ccccc1`: the growth is 79.7% (inactive).
